From PubChem BioAssay AID1224921 (Broad Institute, 2016)
In all, about 1,400 compounds went through this assay and about 350 (25%) were called active. Not shown: some 2% with an inconclusive outcome. No rule for the calls is given here. A selection follows. Entries with a potency or affinity are not part of this list.

Test: inhibitors of Clostridioides difficile proliferation – 4-point retest, confirmation (AID 1224921);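 also: plate controls were DMSO wells for no effect and levofloxacin 16 µg/mL wells for full effect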
Details: Clostridioides difficile clinical isolate growth, OD600, 24 h, stronger effect = lower value; at 30 µM unless noted

Max activity, inactive:
CNC[C@@H]1Oc2ncc(-c3ccc(OC)cc3)cc2C(=O)N([C@@H](C)CO)C[C@@H]1C 20.8%, COc1cccc(-c2ccc3c(c2)O[C@@H](CN(C)Cc2cccnc2)[C@H](C)CN([C@@H](C)CO)S3(=O)=O)c1 12.1%, Cc1ccccc1-c1ccc2c(c1)O[C@H](CN(C)Cc1ccncc1)[C@H](C)CN([C@H](C)CO)S2(=O)=O 50.8%, CO[C@H]1CN(C)C(=O)c2cc(NS(=O)(=O)c3ccc(Cl)cc3)ccc2OC[C@H](C)N(C(=O)NC(C)C)C[C@@H]1C -13.3% [at 8 µM], O=C(C[C@@H]1C[C@@H]2c3cc(NC(=O)Nc4ccc(C(F)(F)F)cc4)ccc3O[C@@H]2[C@H](CO)O1)NC1CCCCC1 -10.2% [at 0.5 µM], N#C[C@@H]1[C@@H](c2ccc(/C=C/c3ccccc3)cc2)[C@@H](CO)N1C(=O)C1CC1 27%, C[C@@H]1CN([C@@H](C)CO)C(=O)c2c(c3ccccc3n2C)-c2ccccc2CO[C@@H]1CN(C)C(=O)c1ccncc1 29.1%, COc1ccc(CN(C)C[C@@H]2OCCCC[C@H](C)Oc3ccc(NC(=O)Nc4ccc5c(c4)OCO5)cc3C(=O)N([C@H](C)CO)C[C@@H]2C)cc1 14.8%, CCCC(=O)Nc1ccc2c(c1)OC[C@@H](C)N(C(=O)c1ccccc1F)C[C@@H](C)[C@@H](OC)CN(C)C2=O 9.79%, Cc1ccccc1-c1ccc2c(c1)O[C@@H](CN(C)Cc1ccncc1)[C@H](C)CN([C@H](C)CO)S2(=O)=O 48.1%, CCCN(C)C[C@@H]1OCCCC[C@@H](C)Oc2ccc(NC(=O)Nc3ccc(C(F)(F)F)cc3)cc2C(=O)N([C@H](C)CO)C[C@@H]1C 16.3% [at 8 µM], CCCN(C)C[C@H]1OCCCC[C@@H](C)Oc2ccc(NC(=O)Nc3ccc(C(F)(F)F)cc3)cc2C(=O)N([C@H](C)CO)C[C@H]1C -43.7%, CCCN(C)C[C@H]1OCCCC[C@H](C)Oc2ccc(NC(=O)Nc3ccc(C(F)(F)F)cc3)cc2C(=O)N([C@@H](C)CO)C[C@H]1C 28.8% [at 8 µM], CCCN(C)C[C@H]1OCCCC[C@H](C)Oc2ccc(NC(=O)Nc3ccc4c(c3)OCO4)cc2C(=O)N([C@@H](C)CO)C[C@@H]1C 8.67%, CC(C)NC(=O)N[C@@H]1CC[C@H](CC(=O)NCCCN(C)C)O[C@@H]1CO -13.1%, C[C@@H]1CN([C@H](C)CO)S(=O)(=O)c2ccc(C#CC3CCCC3)cc2O[C@@H]1CN(C)Cc1cccnc1 27.7%, CCCC#Cc1ccc2c(c1)O[C@@H](CN(C)Cc1ccncc1)[C@@H](C)CN([C@@H](C)CO)S2(=O)=O -13.3% [at 8 µM], CO[C@@H]1CN(C)C(=O)c2cc(NC(=O)c3cnccn3)ccc2OC[C@@H](C)N(CCC(F)(F)F)C[C@H]1C -9.07% [at 35 µM], CCCNC(=O)Nc1ccc2c(c1)OC[C@H](C)N(Cc1ccccc1)C[C@@H](C)[C@@H](OC)CN(C)C2=O 27.8% [at 8 µM], CNC[C@H]1Oc2ncc(-c3ccc(OC)cc3)cc2C(=O)N([C@H](C)CO)C[C@@H]1C 27.6%, CO[C@H]1CN(C)C(=O)c2cc(NC(=O)c3ccccc3)ccc2OC[C@H](C)N(C)C[C@H]1C -10.6% [at 1.95 µM], CO[C@H]1CN(C)C(=O)c2ccc(NS(=O)(=O)c3ccccc3C)cc2OC[C@@H](C)N(S(C)(=O)=O)C[C@@H]1C 15%, C[C@@H]1CN([C@@H](C)CO)S(=O)(=O)c2ccc(C#CC3CCCC3)cc2O[C@@H]1CN(C)Cc1cccnc1 -18.2% [at 1.95 µM], C[C@@H]1CCCCO[C@@H](CN(C)Cc2ccccc2)[C@H](C)CN([C@@H](C)CO)C(=O)c2cc(NC(=O)Nc3ccc(C(F)(F)F)cc3)ccc2O1 26.5% [at 1.95 µM], C[C@@H]1CCCCO[C@H](CN(C)Cc2ccccc2)[C@@H](C)CN([C@H](C)CO)C(=O)c2cc(NC(=O)Nc3ccc(C(F)(F)F)cc3)ccc2O1 19.2% [at 8 µM], CO[C@@H]1CN(C)C(=O)c2cc(NC(=O)NC3CCCCC3)ccc2OC[C@@H](C)N(CCc2ccccc2)C[C@@H]1C 17.7% [at 8 µM], C[C@H](CO)N1C[C@H](C)[C@H](CN(C)Cc2ccc(-c3ccccc3)cc2)Oc2ncc(C#C[C@@H](C)O)cc2C1=O 17.2%, CO[C@@H]1CN(C)C(=O)c2ccc(NC(=O)c3ccc(Oc4ccccc4)cc3)cc2OC[C@@H](C)NC[C@H]1C -19.3% [at 2.1 µM], CC(C)CC#Cc1ccc2c(c1)O[C@@H](CN(C)Cc1cccnc1)[C@@H](C)CN([C@H](C)CO)S2(=O)=O 41.2%, C[C@H](CO)N1C[C@H](C)[C@H](CN(C)Cc2ccccc2)OCCCC[C@H](C)Oc2ccc(NC(=O)Nc3ccc(F)cc3)cc2C1=O 37.9%, C[C@@H]1CCCCO[C@H](CN(C)Cc2ccccc2)[C@H](C)CN([C@@H](C)CO)C(=O)c2cc(NC(=O)Nc3ccc(C(F)(F)F)cc3)ccc2O1 26.5% [at 1.95 µM], CC(C)C#Cc1ccc2c(c1)O[C@H](CN(C)Cc1ccncc1)[C@H](C)CN([C@H](C)CO)S2(=O)=O 8.71%, CCCNC(=O)Nc1ccc2c(c1)C(=O)N(C)C[C@H](OC)[C@@H](C)CN(Cc1ccccc1)[C@H](C)CO2 17.2%, COc1ccc(NC(=O)Nc2cccc3c2O[C@@H](CN(C)C(=O)NC2CCCCC2)[C@H](C)CN([C@H](C)CO)C3=O)cc1 7.41%, O=C(C[C@@H]1C[C@@H]2c3cc(NC(=O)CC4CC4)ccc3O[C@@H]2[C@H](CO)O1)NCCc1ccccc1 -14.8%, CCC(=O)Nc1ccc2c(c1)C(=O)N(C)[C@@H]1CC[C@H](CC(=O)NCc3ccc(OC)cc3)O[C@@H]1CO2 -3.51% [at 1.95 µM], CC(C)NC(=O)N(C)C[C@H]1Oc2cc(C#Cc3ccc(F)cc3)ccc2S(=O)(=O)N([C@@H](C)CO)C[C@@H]1C 24.4%, C[C@@H]1CN([C@H](C)CO)C(=O)c2cccc(NS(C)(=O)=O)c2O[C@H]1CN(C)Cc1ccccc1 32.7%, CO[C@@H]1CN(C)C(=O)c2cc(NC(=O)c3ccccc3)ccc2OC[C@H](C)N(CC2CC2)C[C@@H]1C 19.6%, COc1cccc(C(=O)Nc2ccc3c(c2)OC[C@@H](C)N(C(=O)C2CCCC2)C[C@H](C)[C@H](OC)CN(C)C3=O)c1 7.82%, CCCC(=O)Nc1ccc2c(c1)C(=O)N(C)C[C@@H](OC)[C@@H](C)CN(Cc1ccccc1)[C@@H](C)CO2 9.16%, CCCNC(=O)N(C)C[C@@H]1Oc2cc(C#Cc3cccc(F)c3)ccc2S(=O)(=O)N([C@H](C)CO)C[C@H]1C 64.3%, O=C(Nc1cc(F)ccc1F)N[C@H]1CC[C@@H](CC(=O)N2CCc3ccccc3C2)O[C@@H]1CO 31.4%, CO[C@H]1CN(C)C(=O)c2cc(NS(=O)(=O)c3cccc(F)c3)ccc2OC[C@H](C)N(Cc2cc(F)ccc2F)C[C@@H]1C -7.26% [at 8 µM], CCCN1C[C@@H](C)[C@H](OC)CN(C)C(=O)c2cc(NC(=O)CC)ccc2OC[C@@H]1C -10.1%, COc1ccc(NC(=O)Nc2ccc3c(c2)[C@H]2C[C@H](CC(=O)NCc4ccccc4F)O[C@@H](CO)[C@H]2O3)cc1 -14.5% [at 8 µM], C[C@H]1CN([C@@H](C)CO)C(=O)c2cccc(NC(=O)NC3CCCCC3)c2O[C@H]1CN(C)C(=O)Nc1ccc(C(F)(F)F)cc1 17.7% [at 7.5 µM], CO[C@@H]1CN(C)C(=O)c2ccc(NC(=O)C3CC3)cc2OC[C@H](C)N(Cc2cncnc2)C[C@@H]1C -6.19% [at 1.95 µM], CO[C@H]1CN(C)C(=O)c2ccc(NC(=O)C3CC3)cc2OC[C@H](C)N(Cc2cncnc2)C[C@@H]1C -11.8%, CO[C@H]1CN(C)C(=O)c2ccc(NC(C)=O)cc2OC[C@@H](C)N(Cc2cc(F)ccc2F)C[C@H]1C -8.57% [at 1.95 µM], CCCNC(=O)Nc1ccc2c(c1)OC[C@@H](C)N(Cc1ccccc1)C[C@H](C)[C@H](OC)CN(C)C2=O 33.5%, CCS(=O)(=O)Nc1ccc2c(c1)C(=O)N(C)C[C@H](OC)[C@H](C)CN(CC1CCCC1)[C@H](C)CO2 -9.54% [at 1.95 µM], C[C@H](CO)N1C[C@H](C)[C@@H](CN(C)Cc2ccccc2)Oc2ccc(NC(=O)Nc3cccc4ccccc34)cc2CC1=O 21.6%, C[C@@H]1CN([C@H](C)CO)C(=O)Cc2cc(NC(=O)Nc3cccc4ccccc34)ccc2O[C@H]1CN(C)Cc1ccccc1 31.3% [at 8 µM], C[C@@H]1CN([C@@H](C)CO)C(=O)Cc2cc(NC(=O)CCCN(C)C)ccc2O[C@H]1CN(C)Cc1ccc(Oc2ccccc2)cc1 12.2% [at 8 µM], CC(C)NC(=O)Nc1ccc2c(c1)CC(=O)N([C@@H](C)CO)C[C@@H](C)[C@@H](CN(C)Cc1ccc(-c3ccccc3)cc1)O2 42.2%, C[C@@H]1CN([C@@H](C)CO)C(=O)Cc2cc(NC(=O)Nc3ccc(C(F)(F)F)cc3)ccc2O[C@@H]1CN(C)Cc1ccccc1 36.8% [at 35 µM], C[C@@H]1CN([C@@H](C)CO)C(=O)Cc2cc(NC(=O)Nc3cccc4ccccc34)ccc2O[C@H]1CN(C)Cc1ccccc1 34.5%
